This is a sample that favours compounds with a hit; in the whole collection about 11% have one here.
NIH3T3 tox = kills NIH 3T3 cells; NIH 3T3 viability, CellTiter-Glo ATP luminescence, 48-72 h; 94,000 compounds, 4.3% hits; Potency, µM (series often up to 96.7 µM), inactives show at the top dose activity change, negative = cytotoxicity, hits mostly inhibitors; further: on the % scale 0 is the no-effect control and ±100 the full control effect; nearly all actives have a fitted effect of over 55% in size
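Luminescent ATP readout (CellTiter-Glo, 10 min RT) after 48 or 72 hr compound exposure of NIH 3T3 cells seeded at 400 cells/well in 1536-well format; quantitative HTS.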
FLuc inh-1 = blocks purified firefly luciferase enzyme activity. AID 1347043. P08659. Potency, µM (highest dose often 115 µM), actives largely listed as inhibitors. 76,000 compounds, 2.5% hits. purified P. pyralis luciferase, luminescence, biochemical; further: on the % scale 0 is the no-effect control and ±100 the full control effect; nearly all actives have a fitted effect of over 65% in size
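Inhibitors were tested against purified firefly luciferase in a biochemical, low-substrate format (both substrates at 10uM) and luminescence measured with a CCD imager.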
HEK293 tox = kills HEK 293 cells | HEK 293 viability, ATP luminescence (CellTiter-Glo), 48-72 h | Potency, µM (doses to about 115 µM), for the others: at the top dose activity change, negative = cytotoxicity, hits mostly inhibitors | 94,000 compounds, 6.6% hits; further: on the % scale 0 is the no-effect control and ±100 the full control effect; nearly all actives have a fitted effect of over 60% in size
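Viability of HEK 293 cells, plated at 250 cells/well, was judged by cellular ATP after compound treatment for 48 or 72 hr. Luminescence was imaged 10 min after CellTiter-Glo addition at room temperature.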
hNpr1 antagonist = antagonists of human natriuretic peptide receptor Npr1; P16066; HEK293 hNpr1 GloSensor cGMP, ANP-stimulated luminescence; Potency, µM (doses to about 46.3 µM), for the others: top-dose activity change, negative = inhibition, hits mostly inhibitors; 76,000 compounds, 1.6% hits; AID 1347048; calls by dose curve; further: on the % scale 0 is the no-effect control and ±100 the full control effect; nearly all actives have a fitted effect of over 60% in size
Target sequence (P16066 whole entry, looked up): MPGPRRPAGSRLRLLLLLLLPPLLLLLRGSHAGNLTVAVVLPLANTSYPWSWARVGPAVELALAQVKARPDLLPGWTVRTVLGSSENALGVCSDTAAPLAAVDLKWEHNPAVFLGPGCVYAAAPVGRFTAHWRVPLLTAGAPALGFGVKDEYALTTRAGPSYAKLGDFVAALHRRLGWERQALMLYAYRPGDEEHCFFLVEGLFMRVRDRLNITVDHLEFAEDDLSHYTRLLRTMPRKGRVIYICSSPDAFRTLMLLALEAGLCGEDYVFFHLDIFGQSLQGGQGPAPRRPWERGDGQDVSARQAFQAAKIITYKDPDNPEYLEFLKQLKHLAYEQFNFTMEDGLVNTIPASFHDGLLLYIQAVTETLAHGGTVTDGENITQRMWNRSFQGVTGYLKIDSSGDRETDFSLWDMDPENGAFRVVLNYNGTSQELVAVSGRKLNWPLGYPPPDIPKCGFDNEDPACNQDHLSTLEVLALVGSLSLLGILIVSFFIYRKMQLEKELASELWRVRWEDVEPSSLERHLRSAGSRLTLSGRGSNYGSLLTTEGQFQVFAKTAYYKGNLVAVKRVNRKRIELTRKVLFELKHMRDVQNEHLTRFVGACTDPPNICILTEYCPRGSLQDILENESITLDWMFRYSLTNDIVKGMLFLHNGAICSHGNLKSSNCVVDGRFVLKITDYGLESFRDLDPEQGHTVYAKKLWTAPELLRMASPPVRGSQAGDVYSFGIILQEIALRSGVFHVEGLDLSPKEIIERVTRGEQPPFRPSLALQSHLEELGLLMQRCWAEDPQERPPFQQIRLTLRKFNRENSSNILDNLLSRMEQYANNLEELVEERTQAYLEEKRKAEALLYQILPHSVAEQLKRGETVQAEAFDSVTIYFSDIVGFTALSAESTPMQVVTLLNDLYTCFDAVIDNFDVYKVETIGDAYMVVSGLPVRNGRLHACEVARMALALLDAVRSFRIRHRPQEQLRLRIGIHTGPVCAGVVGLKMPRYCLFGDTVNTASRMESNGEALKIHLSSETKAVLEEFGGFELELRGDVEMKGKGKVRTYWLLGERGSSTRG
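Compound pre-incubated 30 min at room temperature on GloSensor-loaded HEK293 cells stably carrying hNpr1 and the pGS-40F cGMP biosensor. Stimulation uses hNppA at 0.1 nM final; luminescence is taken at baseline and 20 min post-agonist.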
FLuc SDR -ATP = stabilizes firefly luciferase without ATP. shares compounds with FLuc inh-1. Purified FLuc-C-HiBiT, Nano-Glo HiBiT luminescence, no ATP. Potency, µM (highest dose often 32.7 µM), inactives show at the top dose activation (signal gain), most hits filed as activators. 1,300 compounds, 7.8% hits; further: nearly all actives have a fitted effect of over 55% in size
FLuc SDR ATP = stabilizes firefly luciferase with ATP present; shares compounds with FLuc inh-1; Potency, µM (titrated, usually from 32.7 µM), inactives show at the top dose activation (gain of signal), usual class: activators; purified FLuc-C-HiBiT + ATP, HiBiT complementation luminescence; 1,300 compounds, 8.7% hits;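 further: signal reports ligand binding via conformational change of the enzyme rather than luciferase catalysis; % of control where 0% means no effect; nearly all actives have a fitted effect of over 55% in size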
FLuc inh-2 = firefly luciferase enzyme inhibition; shares compounds with FLuc inh-1; purified FLuc-C-HiBiT enzyme, luciferin luminescence; Potency, µM (doses to about 32.7 µM), for the others: at the top dose activity change, negative = inhibition, most hits filed as inhibitors; 1,300 compounds, 42% hits; AID 1963320; further: on the % scale 0 is the no-effect control and ±100 the full control effect; nearly all actives have a fitted effect of over 70% in size
Npr1 antag conf = hNpr1 antagonism, confirmation assay | shares compounds with hNpr1 antagonist | HEK293 hNpr1 cGMP GloSensor luminescence, ANP-stimulated | Potency, µM (highest dose often 57.6 µM), for the others: top-dose activity change, negative = inhibition, hits mostly inhibitors | 1,400 compounds, 76% hits | AID 1347044; calls by dose curve; further: nearly all actives have a fitted effect of over 70% in size
Npr2 selectivity = selectivity test of Npr1 antagonists against human Npr2; shares compounds with hNpr1 antagonist; HEK293 hNpr2 GloSensor cGMP luminescence, CNP-stimulated; Potency, µM (titrated, usually from 57.6 µM), inactives show at the highest dose activity change, negative = inhibition, most hits filed as inhibitors; 1,400 compounds, 67% hits; AID 1347046; calls by dose curve; further: nearly all actives have a fitted effect of over 70% in size
FLuc counter = FLuc enzyme inhibition, Npr1 counter-screen. shares compounds with hNpr1 antagonist. purified FLuc enzyme, luminescence, Km substrate. Potency, µM (titrated, usually from 57.6 µM), for inactives: top-dose activity change, negative = inhibition, most hits filed as inhibitors. 1,400 compounds, 0.7% hits. AID 1347047; further: series mostly up to about 58 µM; 0% is about no effect
GloSensor ctrl = control cell line activity, Npr1 antagonist counter-screen. HEK293 GloSensor cGMP, SNP-stimulated, luminescence. 1,400 compounds, 69% hits. shares compounds with hNpr1 antagonist. Potency, µM (doses to about 57.6 µM), inactives show at the top dose activity change, negative = inhibition, actives largely listed as inhibitors; calls by dose curve; further: on the % scale 0 is the no-effect control and ±100 the full control effect; nearly all actives have a fitted effect of over 70% in size
Numbers without * were called inactive; i = inactive; ? = inconclusive; · = no result shown; [ ] = remark or other dose. Unless noted, the call rests on the fitted dose curve; in most records, active means well fitted curve in the direction sought with a large enough effect; inconclusive means small, poorly fitted or top-dose-only effect, or another doubt; inactive means no such curve, though single readings can be large; an effect the other way counts as inactive or inconclusive. Potency means the concentration at half of the fitted maximal effect.

SMILES | NIH3T3 tox | FLuc inh-1 | HEK293 tox | hNpr1 antagonist | FLuc SDR -ATP | FLuc SDR ATP | FLuc inh-2 | others
OC[C@H]1CCN(c2ccnc3c(C(F)(F)F)cccc23)C[C@H]1O | -4% | i | ? | -1% | · | · | ·
COc1ccc(C(=O)N2CCC3(C2)C(=O)N(Cc2ccccc2)c2ccccc23)cc1 (centres undefined) | ? | i | ? | 5µM* | · | · | · | Npr1 antag conf=17µM*;Npr2 selectivity=17µM*;FLuc counter=-1%;GloSensor ctrl=11µM*
CCn1cc(-c2ccc(C)cc2)cc1C(=O)O | -19% | ? | ? | 2% | 14% | 10% | -13%
O=C(N[C@H]1[C@H](O)[C@H](O)C[C@@H]1c1cccnc1)c1ccccc1 | -10%[174 µM] | i | -14%[172 µM] | -4%[70.6 µM] | · | · | ·
CNc1ccc(-c2nc3ccccc3s2)cc1 | · | · | · | · | 1.8µM* | 1.1µM* | 0.078µM*
c1ccc(CNc2cc(-c3cc(N4CCCCC4)ncn3)c3cc[nH]c3n2)nc1 | ? | 7.9µM* | ? | -2% | 24% | 12% | 9.9µM*
O=C(N[C@@H]1CCC[C@@H]1C(=O)N1CCN(c2ccccn2)CC1)c1ccncc1 | -5% | i | i | 2% | · | · | ·
COc1ccc2nc3n(c2c1)[C@@H](CNC(=O)NC(C)C)COC3 | 4%[138 µM] | i | 1%[172 µM] | -1%[70.6 µM] | · | · | ·
COc1ccc(C2Cn3nnc(-c4nc(C5CC5)no4)c3CO2)cc1 (centres undefined) | -34% | i | -11% | ? | · | · | · | Npr1 antag conf=?;Npr2 selectivity=-22%;FLuc counter=2%;GloSensor ctrl=-17%
Cc1ccccc1OCC(=O)N1CCc2c(nc3cc(-c4ccccc4Cl)[nH]n3c2=O)C1 | ? | i | ? | -14% | · | · | ·
NC(=O)CC1CCN(c2ncnc3c2cnn3-c2ccccc2)CC1 | · | · | · | · | 10% | 11% | -18%
COc1cccc(-n2cnc3c(N/N=C/c4ccncc4)ncnc32)c1 | · | · | · | · | 24% | 14% | ?
COc1ccccc1-c1cn2c(n1)CO[C@@H](CNCc1ccc(F)c(F)c1)C2 | ? | i | ? | 1%[70.6 µM] | · | · | ·
O=C(Nc1ccc(Cl)cc1)C1CCN(C(=O)c2ncn3c2COC(c2ccccc2)C3)CC1 (centres undefined) | i | 1.8µM* | 6% | ? | 14% | 1.1µM* | 1.8µM*
CCc1ccc(NC(=O)C2CCN(c3cc(C(F)(F)F)ncn3)CC2)cc1 | ? | i | ? | 7.9µM* | · | · | · | Npr1 antag conf=11µM*;Npr2 selectivity=11µM*;FLuc counter=-1%;GloSensor ctrl=9.7µM*
O=C(NC1CCC(O)CC1)C1CCCN(c2nc(-c3ccccc3)nc3c2CCC3)C1 (centres undefined) | ? | i | ? | -3% | · | · | ·
COc1cccc(CN2CCNc3cc(Nc4cccnc4)ncc3C2)c1 | ? | 11µM* | ? | 0%[70.6 µM] | 32%[49.3 µM] | 15%[49.3 µM] | ?
COc1ccc(-c2noc(C(=O)O)c2[C@@H](C)NC(=O)Nc2ccccc2)cc1 | -11%[138 µM] | ? | i | 4%[70.6 µM] | · | · | ·
CCC(=O)N1CCc2sc(C(=O)N3CCN(c4cccc(Cl)c4)CC3)cc2C1 | ? | i | ? | 10µM* | · | · | · | Npr1 antag conf=19µM*;Npr2 selectivity=19µM*;FLuc counter=5%;GloSensor ctrl=17µM*
CCOC(=O)c1ccc(NC(=O)CSc2nnc(CNC(=O)c3ccc(OC)cc3)n2CC)cc1 | · | · | · | · | 15% | 11% | ?
COc1ccc(C(=O)Nc2ccc3n(c2=O)C[C@H]2C[C@@H]3CN(C(=O)CCCC(=O)O)C2)cc1 | 1% | 13µM* | 3% | 4% | ? | 19% | ?
Cc1ccc(S(=O)(=O)N2CCC(n3cnnc3-c3ccccc3)CC2)cc1C | ? | i | ? | -23% | · | · | · | Npr1 antag conf=?;Npr2 selectivity=?;FLuc counter=-1%;GloSensor ctrl=-4%
Cc1ccc(C(=O)NC2CCCN(c3cc(-c4ccccc4)[nH]n3)C2)cn1 (centres undefined) | ? | ? | ? | -10% | · | · | ·
Cc1cc(=O)n(CC(=O)N[C@@H]2CCOC[C@H]2Oc2ccccn2)nc1C | i | i | i | 1% | · | · | ·
O=C(OCc1ccccc1)N1CCCN(c2cc(C3CC(O)C3)ncn2)CC1 (centres undefined) | -27% | i | ? | 8.9µM* | · | · | · | Npr1 antag conf=15µM*;Npr2 selectivity=15µM*;FLuc counter=5%;GloSensor ctrl=14µM*
SMILES | NIH3T3 tox | FLuc inh-1 | HEK293 tox | hNpr1 antagonist | FLuc SDR -ATP | FLuc SDR ATP | FLuc inh-2 | others
Cc1ccc(CNC(=O)N2CCCCCCNC(=O)[C@@H]3CCCC[C@@H]32)cc1 | -23% | i | ? | 0% | · | · | ·
CN1c2cc(C(=O)Nc3ccc4c(c3)OCCO4)ccc2C(=O)N2CCCC21 (centres undefined) | ? | 14µM* | -27% | -12% | 28% | ? | 7.9µM*
CC(C)c1ccc(N2C(=S)N[C@H]3[C@@H](O)[C@H](O)C[C@@H](C(=O)N(C)Cc4ccccc4)[C@H]32)cc1 | 35µM* | 3.2µM* | 40µM* | -25% | 10% | 11µM* | 11µM*
COc1ccc(CN2C=C(C(=O)O)C(C)=NS2(=O)=O)cc1F | 0% | i | 6% | -2% | · | · | ·
CSc1ccc(CNC(=O)C2CCN(C(=O)c3ncn4c3COC(c3ccccc3)C4)CC2)cc1 (centres undefined) | i | 13µM* | 9% | -19% | 16% | ? | ?
O=C1c2cnc(-c3ccc(F)cc3)nc2OCCN1CC1CC1 | · | · | · | · | ? | ? | 14µM*
COCCc1noc(C2Cc3ccccc3N2C(=O)Nc2cc(C)cc(C)c2)n1 (centres undefined) | -18% | i | ? | 3% | · | · | ·
CN1c2cc(C(=O)Nc3ccccc3)ccc2C(=O)N2CCCCC21 (centres undefined) | -19% | 7.1µM* | ? | -20% | 17% | 16% | ?
Cc1ccc(CC(=O)N2c3ccccc3CC2c2nnc(C3CCOCC3)o2)cc1 (centres undefined) | ? | i | -15% | -1% | · | · | ·
COC(=O)c1ccc2nc(C[C@@H]3C[C@@H](C(C)C)[C@H](CNC(=O)c4ccccc4)C=C3C)[nH]c2c1 | ? | i | ? | -18% | · | · | ·
